Reference: PubChem BioAssay (NCI)
Compounds without any hit were thinned out: in the full panel of roughly 83,000, 20% have a hit.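 Single-dose data. Exposure time 48 hours. Values below 10 considered active.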 Activity calls are given as the source filed them.

Key:
Assay in all cases: NCI-60 one-dose screen, 48 h (100 = growth as untreated, 0 = no growth, -100 = all killed)
Settings in all cases: 10 µM unless noted
[1] = tested on: SR leukemia
[2] = tested on: RPMI-8226 leukemia
[3] = tested on: OVCAR-8 ovarian
[4] = tested on: OVCAR-5 ovarian
[5] = tested on: OVCAR-4 ovarian
[6] = tested on: SK-OV-3 ovarian
[7] = tested on: IGROV1 ovarian
[8] = tested on: OVCAR-3 ovarian
[9] = tested on: HS 578T breast
[10] = tested on: NCI/ADR-RES ovarian

Measured: growth

OCCNc1nc(Nc2ccc(Cl)c(Cl)c2)nc2ccccc12
inactive: [2] 30.7% | [3] 37.5% | [4] 78.3% | [5] 44.8% | [6] 62.8% | [7] 39.1% | [8] 48.2% | [9] 53.3%
active: [1] 3.46%

C=C(C)[C@@H]1CC[C@]2(C(=O)N3CCN(CC)CC3)CC[C@]3(C)[C@H](CC[C@@H]4[C@@](C)(CCC(=O)N5CCN(CC)CC5)[C@H](C(=C)C)CC[C@]43C)[C@@H]12
inactive: [2] 22.3% | [3] 78.3% | [4] 72.3% | [5] 77.4% | [6] 95.5% | [7] 73.6% | [8] 60.5% | [9] 80.8%
active: [1] 5.68%

CCN(CC)C(=O)CCCCCn1c2ccccc2c2c3c(c4c5ccccc5[nH]c4c21)C(=O)N(O)C3=O
active: [1] 5.8%
inactive: [2] 16.1% | [3] 20.8% | [4] 104% | [5] 56.6% | [6] 79.5% | [7] 27.6% | [8] 46.5% | [9] 71.1% | [10] 12.7%

Cc1cc2nc3c4cc(Cl)ccc4n(CCN(C)C)c3nc2cc1C
inactive: [3] 19.1% | [4] 21.8% | [5] 27.1% | [6] 31.1% | [8] 32.9% | [9] 45.5%
active: [1] 5.12% | [2] -11.5% | [7] 4.29%

O=C1c2ccccc2NC(c2cn(-c3ccccc3)nc2-c2cccs2)N1Cc1ccccc1 (stereo not drawn)
inactive: [1] 66.8% | [2] 76.2% | [3] 90.3% | [4] 90% | [5] 87.1% | [6] 84% | [7] 69.3% | [8] 89.3% | [9] 94.3%

COc1ccc(C2=NN(c3nc(-c4ccc(OC)cc4)c(C#N)c(=O)n3C)C(=O)CC2)cc1
inactive: [1] 87.2% | [2] 95% | [3] 101% | [4] 72.3% | [5] 105% | [6] 96% | [7] 96.3% | [8] 104% | [9] 94.9%

COc1ccc(NC(=O)c2ccoc2COc2ccccc2)cc1
inactive: [1] 88.4% | [2] 91.8% | [3] 100% | [4] 95.8% | [5] 101% | [6] 106% | [7] 91.2% | [8] 109% | [9] 99.7% | [10] 93%

Nc1nc(Br)nc2c1ncn2C1CC(O)C(CO)O1 (stereo not drawn)
inactive: [1] 52.2% | [2] 73.5% | [3] 35.9% | [4] 76.3% | [5] 81.9% | [6] 94.2% | [7] 96.3% | [8] 80.9% | [9] 91.7% | [10] 22.3%

O=C1CN(c2ccccc2)C(=O)C1C(=O)Nc1ccc(Cl)c(Cl)c1 (stereo not drawn)
inactive: [2] 34.9% [100 µM] | [4] 36.3% [100 µM] | [6] 20.3% [100 µM] | [7] 20.9% [100 µM] | [8] 39.3% [100 µM] | [9] 32.8% [100 µM]
active: [1] 1.54% [100 µM] | [3] -9.87% [100 µM] | [5] 0.243% [100 µM]

Cc1ccc(-c2nc([P+](c3ccccc3)(c3ccccc3)c3ccccc3)c(N3CCOCC3)o2)cc1
active: [1] 5.72% | [2] -24.2% | [3] 3.78% | [6] -43.9% | [7] 1.46% | [8] -0.275%
inactive: [4] 18.9% | [5] 12.3%

CC[C@]12C=CCN3CC[C@@]4(c5cc([C@H]6CCC(=O)N6)c(OC)cc5N(C)[C@H]4[C@@](O)(C(=O)OC)[C@@H]1OC(C)=O)[C@@H]32
inactive: [1] 92% [2.5 µM] | [2] 114% [2.5 µM] | [3] 103% [2.5 µM] | [4] 88.4% [2.5 µM] | [5] 104% [2.5 µM] | [6] 91.1% [2.5 µM] | [7] 103% [2.5 µM] | [8] 112% [2.5 µM] | [9] 113% [2.5 µM] | [10] 107% [2.5 µM]

COc1ccc(-c2cc(=O)oc3ccc(Cl)cc23)cc1F
active: [6] 0.514% | [8] 6.02%
inactive: [1] 11.2% | [2] 28.1% | [3] 20.3% | [4] 54.7% | [5] 55.9% | [7] 43.1% | [9] 20.1%

CC(=O)O[C@H]1CC[C@]2(C)[C@H]3CC=C4[C@@H]5[C@H](C)[C@@H](C)CC[C@]5(C(=O)NCCNCCNCCN)CC[C@@]4(C)[C@]3(C)CC[C@H]2C1(C)C
active: [1] -5.48%
inactive: [2] 42.3% | [3] 96% | [4] 96.1% | [5] 95.2% | [6] 106% | [7] 57% | [8] 89.8% | [9] 95.4%

C=C(C)[C@@H]1CC[C@]2(C(=O)N3CCCNCC3)CC[C@]3(C)[C@H](CC[C@@H]4[C@@]5(C)CCC(=O)C(C)(C)[C@@H]5CC[C@]43C)[C@@H]12
inactive: [2] 92% | [3] 95.6% | [4] 106% | [5] 92.3% | [6] 106% | [7] 93.6% | [8] 98.8% | [9] 94.2% | [10] 91.8%
active: [1] 8.04%

Cc1cc2nc3c4cc(N)ccc4n(CCN(C)C)c3nc2cc1C
active: [1] -0.184% | [2] -7.46% | [7] 3.64%
inactive: [3] 13.7% | [4] 18.5% | [5] 14.6% | [6] 18.4% | [8] 22.3% | [9] 41.8%

COc1cc2c3c(c4c5ccccc5[nH]c4c2c(OC)c1OC)C(=O)N(O)C3=O
active: [7] 9.03%
inactive: [1] 14.3% | [2] 31.6% | [3] 36.8% | [4] 112% | [5] 56.6% | [6] 48.8% | [8] 49.5% | [9] 67.4% | [10] 43.8%

COc1ccccc1-n1cnc(N)c1C(=O)c1cc(OC)c(OC)c(OC)c1
inactive: [1] 30.2% | [2] 30.9% | [3] 61.8% | [4] 79.1% | [5] 65.9% | [6] 48.2% | [7] 45.5% | [10] 55.1%
active: [8] -21.3% | [9] -12.8%

CN1CCN(c2nc(-c3csc(-c4cccs4)n3)cc3ccccc23)CC1
inactive: [2] 13.3% | [3] 75.6% | [4] 87.7% | [5] 57.9% | [6] 90.8% | [7] 23.1% | [8] 39.9% | [9] 71.3% | [10] 70.8%
active: [1] 2.45%

Cc1cc2nc3c4cc([N+](=O)[O-])cc([N+](=O)[O-])c4n(CCN(C)C)c3nc2cc1C
active: [1] 5.05%
inactive: [2] 67.5% | [3] 61.4% | [4] 87.8% | [5] 90.8% | [6] 90.2% | [7] 60.2% | [8] 92.6% | [9] 90.2%

CCN(CC)c1ccc(/C=C/c2cc(C)c3ccccc3n2)cc1
inactive: [1] 43.6% | [2] 65.6% | [3] 75.1% | [4] 92.4% | [5] 82.8% | [6] 57.7% | [7] 54.1% | [8] 37.1% | [9] 93.8% | [10] 15.9%

CC1(C)C(=O)CC[C@]2(C)[C@H]3C(=O)C=C4[C@@H]5C[C@@](C)(C(=O)NCCNCCN)CC[C@]5(C)CC[C@@]4(C)[C@]3(C)CC[C@@H]12
inactive: [1] 20% | [2] 91.1% | [3] 99.6% | [4] 108% | [5] 105% | [6] 104% | [7] 96.4% | [8] 104% | [9] 97.5%

CCN1CCN(C(=O)[C@@]2(C)CC[C@]3(C)CC[C@]4(C)C(=CC(=O)[C@@H]5[C@@]6(C)CC[C@H](OC7C[C@@H](O)[C@@H](O)C(C)O7)C(C)(C)[C@@H]6CC[C@]54C)[C@@H]3C2)CC1 (stereo partly drawn)
inactive: [3] 12.3% | [6] 113% | [7] 26.5% | [8] 105% | [9] 87.5%
active: [1] -4.66% | [2] -25.7% | [4] 9.86% | [5] 0.113%

Cc1ccncc1C(=O)O
inactive: [1] 120% | [2] 108% | [3] 95.5% | [4] 94.7% | [5] 96% | [6] 137% | [7] 99.6% | [8] 101%

COc1cc(-c2nc(-c3ccccc3)c(-c3ccccc3)[nH]2)cc(OC)c1O
inactive: [4] 75.3% | [7] 22.3%
active: [1] 4.48% | [2] 0.561% | [3] -0.964% | [5] -36.5% | [6] -0.937% | [8] -80.9% | [9] 9.67%
